Experimental data as given in PubChem BioAssay (NCATS).
Records with an inconclusive call do not appear. A call without a number means that no potency is given here. Values without a mark were called inactive. Active and inactive are the calls of the source. Calls follow the shape of the dose curve; as a rule, active = well fitted curve in the direction sought with a large enough effect; inconclusive = small, poorly fitted or top-dose-only effect, or another doubt; inactive = no such curve, though single readings can be large; an effect the other way counts as inactive or inconclusive.

What was measured:
[1] = molecular target: Aldehyde dehydrogenase, mitochondrial (Homo sapiens) (UniProt P05091); experiment: qHTS for Inhibitors of the Aldehyde Dehydrogenase Family (ALDH2) Primary screen (AID 2061308); also: nearly all actives have a fitted effect of over 55% in size
[2] = molecular target: Retinaldehyde dehydrogenase 3 (Homo sapiens) (UniProt P47895); experiment: qHTS for Inhibitors of the Aldehyde Dehydrogenase Family (ALDH1A3) Primary screen (AID 2061315)

SMILES | Potency [1] | Potency [2] | activity change, negative = inhibition [1] | activity change, negative = inhibition [2]
CC(C)C1CCC(C(=O)Nc2ccc(S(=O)(=O)Nc3nccs3)cc2)CC1 (stereo not given) | inactive | inactive | – | –
CCCn1c(C)nc2c(NCCN(C)C)nc(C)nc21 | inactive | inactive | – | –
O=C1CCc2cc(S(=O)(=O)Nc3ccncc3)ccc2N1 | inactive | inactive | – | –
O=C(Nc1ccc(F)c(C(F)(F)F)c1)Nc1nnc(-c2cccnc2)s1 | inactive | inactive | – | –
Cc1cc(C)nc(NC(=S)N2CCN(c3ccc(Cl)c(C(F)(F)F)c3)CC2)c1 | inactive | inactive | – | –
CC1(C)CC[C@]23CO[C@@]4(CCC5[C@@]6(C)CC[C@H](O[C@@H]7OC[C@H](O[C@@H]8O[C@H](CO)[C@@H](O)[C@H](O)[C@H]8O)[C@H](O)[C@H]7O[C@@H]7O[C@H](CO)[C@@H](O[C@@H]8O[C@H](CO)[C@@H](O)[C@H](O)[C@H]8O)[C@H](O)[C@H]7O)[C@@](C)(CO)C6CC[C@@]5(C)[C@]4(C)C[C@H]2OC2OCC(O)C(O)C2O)C3C1 (stereo not given in full) | – | – | -1.32% [at 11.2 µM] | 1.39% [at 11.2 µM]
O=C(O)CNC(=O)CNC(=O)CNC(=O)CSC(=O)c1ccccc1 | inactive | inactive | – | –
COc1ccc(C2=Nn3c(nnc3-c3ccccc3Cl)SC2)cc1OC1CCOC1 (stereo not given) | inactive | inactive | – | –
O=S(=O)(NCc1cccc2ccccc12)c1cc(Cl)c(Oc2cccc(N3CCNCC3)c2)s1 | inactive | inactive | – | –
COc1cccc(C(=O)Nc2ccc(-c3nc4ccccc4[nH]3)cc2)c1 | inactive | inactive | – | –
O=C(NCc1ccc(F)cc1)n1cc(P(=S)(c2ccccc2)c2ccccc2)c2ccccc21 | inactive | inactive | – | –
CS(=O)(=O)c1ccc(C(=O)OCC(=O)N2CCC(Cc3ccccc3)CC2)cc1[N+](=O)[O-] | inactive | inactive | – | –
Cc1cc2c(s1)c1cnn(Cc3ccc(C(C)C)cc3)c(=O)c1n2C | inactive | inactive | – | –
N#Cc1cccc(-c2noc(-c3ccccc3F)n2)c1 | inactive | inactive | – | –
COc1ccc2nc(-c3cccc(OCc4ccccc4)c3)sc2c1 | inactive | inactive | – | –
Cc1ccccc1-c1csc2ncnc(Sc3nnnn3C)c12 | inactive | inactive | – | –
Cc1cc(C)n2ncc(C(=O)N3CCCC3)c2n1 | inactive | inactive | – | –
Cc1ccc(NC(=O)c2cnn3c(C)cc(C)nc23)c(C)c1 | inactive | inactive | – | –

SMILES | Potency [1] | Potency [2] | activity change, negative = inhibition [1] | activity change, negative = inhibition [2]
CN1CCN(c2nnc(NC(=O)Nc3ccc(Cl)c(Cl)c3)s2)CC1 | inactive | inactive | – | –
O=S(=O)(c1ccc2c(c1)OCCO2)N1CCN(S(=O)(=O)c2ccco2)CC1 | inactive | inactive | – | –
CC(=O)Nc1sc2c(c1-c1nc(-c3ccccc3)cs1)CCN(C(C)C)C2 | inactive | inactive | – | –
COC(=O)c1ccc(-c2c(NC(C)=O)sc3c2CCNC3)cc1 | inactive | inactive | – | –
CCNc1cccc(S(=O)(=O)N2CCCN(S(=O)(=O)c3ccc4c(c3)OCCO4)CC2)c1 | inactive | inactive | – | –
CCC/C=C\C=C/CCc1cc(O)c([C@@H]2O[C@H](CO)[C@@H](O)[C@H](O)[C@H]2O)c(O)c1C(=O)OC | inactive | inactive | – | –
CSc1cnc(-c2ccccc2C(C)C)nc1NCc1ccc(-c2cccnc2)cc1 | inactive | inactive | – | –
COc1cccc(CNc2ccc(S(=O)(=O)Nc3nc4c(C)cccc4s3)cc2)c1O | inactive | inactive | – | –
Cc1nc(NCCO)c2nc(-c3ccccc3)n(CCCN(C)C)c2n1 | inactive | inactive | – | –
COc1cc(C(=O)OC[C@@]2(O)CO[C@@H](O[C@H]3[C@H](Oc4ccc(O)cc4)O[C@H](CO)[C@@H](O)[C@@H]3O)[C@@H]2O)cc(OC)c1O | inactive | inactive | – | –
Cc1ccc(NS(=O)(=O)c2ccc3c(c2)CCC(C)(C)O3)cc1C | inactive | inactive | – | –
CCCn1c(-c2ccc(F)cc2)nc2c(N3CCN(C)CC3)nc(C)nc21 | inactive | inactive | – | –
COc1ccc(OC)c(NC(=O)C(OC(=O)CNC(=O)c2ccccc2)c2ccccc2)c1 (stereo not given) | inactive | inactive | – | –
CN(C)CC1CCN(C2CCN(C(=O)c3cccc(-c4cc(O)c5ncccc5c4)c3)CC2)CC1 | inactive | inactive | – | –
Cc1ccc(N(C)S(=O)(=O)c2ccc3c(c2)CCC(=O)N3)cc1C | inactive | inactive | – | –
O=C(NCCc1ccc2c(c1)OCO2)c1cc2sccc2[nH]1 | inactive | inactive | – | –
O=C(Nc1ccc([S+](=O)([O-])Nc2nccs2)cc1)C1CCNCC1 | inactive | inactive | – | –
